Bioassay records from PubChem.
The list is not random: actives were taken first. Their share in the collection is about 4.6%.
tim10-1 inh – tim10-1 yeast growth inhibition; S. cerevisiae tim10-1 ts strain growth, BacTiter-Glo, 24 h; inhibition, % at 20 µM; 330,000 compounds, 2.2% hits; AID 463190;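 active means inhibition of at least 40%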;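 further: mutant grown at 25 °C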
TIM10 inh – TIM10 yeast growth inhibition; S. cerevisiae TIM10 strain growth, BacTiter-Glo luminescence, 24 h; inhibition, % at 10 µM; 330,000 compounds, 1.4% hits; AID 463195;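 active means inhibition of 40% or more at the single tested concentration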;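 further: wild-type TIM10 isogenic control strain grown at permissive 25 °C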
SKKanGAS inh – SKKanGAS growth inhibition. S. pyogenes SKKanGAS, kanamycin growth, BacTiter-Glo, 6 h. inhibition, % at 7.5 µM. 300,000 compounds, 1.3% hits;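 active means mean replicate score, as percent of positive control median, at least 50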;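 further: strain carries kanamycin resistance gene driven by streptokinase promoter and grows in 40 µg/ml kanamycin; loss of luminescence reflects streptokinase promoter inhibition or plain growth inhibition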
NALP3 yeast inh – inhibitors of NALP3 inflammasome in yeast; Yeast reconstituted NLRP3/ASC/caspase-1, beta-gal luminescence, 24 h; inhibition, % at 10 µM; 330,000 compounds, 0.39% hits;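 active means inhibition of 50% or more; inactive means inhibition below 50%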
tim23-1 inh – tim23-1 yeast growth inhibition | S. cerevisiae tim23-1 growth, BacTiter-Glo luminescence, 24 h | inhibition, % at 20 µM | 330,000 compounds, 1.3% hits;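 active means growth inhibition of the mutant yeast at or above 50%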;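 further: temperature-sensitive mutant grown at 25 °C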
tim10-1 confirm – confirmation of tim10-1 mutant yeast growth inhibitors. shares compounds with tim10-1 inh. S. cerevisiae tim10-1 ts strain growth, BacTiter-Glo, 24 h. inhibition, % at 20 µM. 7,400 compounds, 56% hits;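 active means inhibition of yeast growth at or above a set limit in either of two repeat tests at 20 µM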;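 further: tim10-1 mutant grown at permissive 25 °C to find synthetic lethal compounds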
Large screens that a line does not name were inactive (follow-up assays come after a bar, where shown).

COC(=O)N=Nc1c(O)[nH]c2ccc(Br)cc12	none
CCCCOc1ccc(C(=O)C(CN2CCOCC2)c2ccccc2)cc1 (configuration not stated)	tim10-1 inh 44 | tim10-1 confirm 35
O=[N+]([O-])c1ccc(NC2CCCC2)cc1	none
CN(C)CCCN(C(=O)c1nc2ccccc2s1)c1nc2ccc(F)cc2s1	none
CCC1=C/C(=C/c2sc3ccccc3[n+]2CC)CC(C)(C)C1	tim10-1 inh 42 | tim10-1 confirm 35
CCOc1ccccc1NC(=O)NNC(=O)COc1cccc(C)c1C	none
O=C(c1ccco1)N1CCN(c2ncnc3scc(-c4ccc(F)cc4)c23)CC1	tim10-1 inh 49.3 | tim10-1 confirm 36.5
O=C(Nc1ccc(Br)cc1)c1cnc[nH]1	none
Cc1cc(/C=C\c2ccc3cc(N(C)C)ccc3[n+]2C)c(C)n1-c1ccccc1	tim10-1 inh 70 (no result: SKKanGAS inh) | tim10-1 confirm 50
CCOC(=O)CN(C)Cc1cn(C)nc1-c1ccc(Oc2ccccc2)cc1	none
Cc1nn(-c2ccccc2)c2c1C(O)n1c(nc3ccccc31)S2 (configuration not stated)	tim10-1 inh 41 | tim10-1 confirm inactive
O=C(CCNc1ccc(F)cc1)c1cccc([N+](=O)[O-])c1	tim10-1 inh 40.3 | tim10-1 confirm 43.0
Cc1cc(C)c(C)c(S(=O)(=O)N2CCC(C(=O)NCCCN3CCOCC3)CC2)c1C	none (no result: SKKanGAS inh)
COc1cc(C(=O)O/N=C(\N)Cc2ccc([N+](=O)[O-])cc2)cc(OC)c1OC	tim10-1 inh 63 | tim10-1 confirm 53
CC(C)(C)c1ccc(C(=O)CC(Sc2ccc(Cl)cc2)C(=O)O)cc1 (configuration not stated)	tim10-1 inh 41 | tim10-1 confirm 51
Cc1noc(NS(=O)(=O)c2ccc(NC(=O)Nc3ccc(Cl)c(Cl)c3)cc2)c1C	tim10-1 inh 46 | tim10-1 confirm 38
CCOC(=O)C1CCN(C(=O)c2oc3ccc4c(c3c2C)C(O)CC2(CCCCC2)O4)CC1 (configuration not stated)	tim10-1 inh 54 | tim10-1 confirm 33
Cc1ccccc1NC(=O)c1ccc(F)c(S(=O)(=O)N2CCN(c3ccccn3)CC2)c1	tim10-1 inh 41 | tim10-1 confirm 39
CC(=O)Nc1ccc(S(=O)(=O)NCC2(N3CCOCC3)CCCCC2)cc1	none (no result: SKKanGAS inh)
Cc1ccc2c(C)nc(N/C(N)=N/S(=O)(=O)c3ccc([N+](=O)[O-])cc3)nc2c1	tim10-1 inh 42 | tim10-1 confirm inactive
S=c1nc[nH]c2c1sc1nc(N3CCOCC3)c3c(c12)CCCC3	tim10-1 inh 43 | tim10-1 confirm inactive
COc1cc(NC(=O)C2CC(=O)N(CCc3ccc(F)cc3)C2)cc(OC)c1OC (configuration not stated)	none
COCCN(Cc1ccccc1)C(=O)c1ccc(C(=O)c2ccccc2)cc1	none (no result: SKKanGAS inh)
Cc1ccccc1NC1=NC(=S)N(c2ccccc2)C12CCOC(C)(C)C2 (configuration not stated)	none
COc1ccc(-c2cc(C)no2)cc1S(=O)(=O)N(C)c1ccc(C)cc1	tim10-1 inh 45 | tim10-1 confirm inactive
COc1ccc(Oc2coc3cc(OC(=O)c4cccs4)ccc3c2=O)cc1	none
CN(C(=O)c1ccccc1C(=O)OCC(=O)Nc1ccc(OC(F)F)cc1)c1ccccc1	tim10-1 inh 42.8 (no result: SKKanGAS inh) | tim10-1 confirm inactive
Nc1nc(-c2ccc(F)cc2)cs1	none
COc1cccc(CNC(=O)COC(=O)c2cc([N+](=O)[O-])ccc2N2CCCC2)c1	none (no result: SKKanGAS inh)
Cc1nn(Cc2ccc(Cl)cc2Cl)c(C)c1NC(=O)C1C2CCC(O2)C1C(=O)O (configuration not stated)	tim10-1 inh 41 | tim10-1 confirm inactive
O=C(COC(=O)CCc1ccccc1)NC12CC3CC(CC(C3)C1)C2	tim10-1 inh 43 | tim10-1 confirm inactive
N#Cc1c(N2CCCC(O)C2)nc(N)c2c(N)nc3c(c12)CC(=O)N3C12CC3CC(CC(C3)C1)C2 (configuration not stated)	tim10-1 inh 50 | tim10-1 confirm 33
C[n+]1c(/C=C/c2ccc(O)cc2)ccc2ccccc21	none
Cc1c(C(=O)N2CCCCC2)c(S(=O)(=O)NCc2ccc(Cl)cc2)c(C)n1C	none
COc1ccc(-c2cn3c(C)c(C(=O)N4CCc5ccccc5C4)sc3n2)cc1	tim10-1 inh 42.7 | tim10-1 confirm 37.5
CCCNc1nc(Cl)nc(NC(C)(C)C)n1	none
C[C@H](CO)N1C[C@H](C)[C@@H](CN(C)C(=O)NC2CCCCC2)Oc2ccc(NC(=O)Cc3ccccc3)cc2C1=O	none (no result: SKKanGAS inh)
O=C(NC1CCCCC1)c1cc2cc(Br)ccc2o1	none
